This is an account of results in ChEMBL document CHEMBL3988442, “University of Dundee, Small-Polar-MMV Screening Library” (2021).

Each structure is given as a SMILES string. For some of these results: Measured potencies and affinities stand elsewhere.

Common to all, as to set-up: scale not given: direction of the effect not stated beside the values
Assay [1] addresses Protein translocase subunit SecA (Escherichia coli (strain K12)) (UniProt P10408). Nature of the assay: Assay to Identify E. coli SecA ATPase Inhibitors. It is filed as functional. As to conditions: 30 µM.
The target in assay [2] is T1, Ubiquitin-activating enzyme e1, putative (Leishmania donovani (strain BPK282A1)) (UniProt E9BSI1).
T1 sequence (whole entry): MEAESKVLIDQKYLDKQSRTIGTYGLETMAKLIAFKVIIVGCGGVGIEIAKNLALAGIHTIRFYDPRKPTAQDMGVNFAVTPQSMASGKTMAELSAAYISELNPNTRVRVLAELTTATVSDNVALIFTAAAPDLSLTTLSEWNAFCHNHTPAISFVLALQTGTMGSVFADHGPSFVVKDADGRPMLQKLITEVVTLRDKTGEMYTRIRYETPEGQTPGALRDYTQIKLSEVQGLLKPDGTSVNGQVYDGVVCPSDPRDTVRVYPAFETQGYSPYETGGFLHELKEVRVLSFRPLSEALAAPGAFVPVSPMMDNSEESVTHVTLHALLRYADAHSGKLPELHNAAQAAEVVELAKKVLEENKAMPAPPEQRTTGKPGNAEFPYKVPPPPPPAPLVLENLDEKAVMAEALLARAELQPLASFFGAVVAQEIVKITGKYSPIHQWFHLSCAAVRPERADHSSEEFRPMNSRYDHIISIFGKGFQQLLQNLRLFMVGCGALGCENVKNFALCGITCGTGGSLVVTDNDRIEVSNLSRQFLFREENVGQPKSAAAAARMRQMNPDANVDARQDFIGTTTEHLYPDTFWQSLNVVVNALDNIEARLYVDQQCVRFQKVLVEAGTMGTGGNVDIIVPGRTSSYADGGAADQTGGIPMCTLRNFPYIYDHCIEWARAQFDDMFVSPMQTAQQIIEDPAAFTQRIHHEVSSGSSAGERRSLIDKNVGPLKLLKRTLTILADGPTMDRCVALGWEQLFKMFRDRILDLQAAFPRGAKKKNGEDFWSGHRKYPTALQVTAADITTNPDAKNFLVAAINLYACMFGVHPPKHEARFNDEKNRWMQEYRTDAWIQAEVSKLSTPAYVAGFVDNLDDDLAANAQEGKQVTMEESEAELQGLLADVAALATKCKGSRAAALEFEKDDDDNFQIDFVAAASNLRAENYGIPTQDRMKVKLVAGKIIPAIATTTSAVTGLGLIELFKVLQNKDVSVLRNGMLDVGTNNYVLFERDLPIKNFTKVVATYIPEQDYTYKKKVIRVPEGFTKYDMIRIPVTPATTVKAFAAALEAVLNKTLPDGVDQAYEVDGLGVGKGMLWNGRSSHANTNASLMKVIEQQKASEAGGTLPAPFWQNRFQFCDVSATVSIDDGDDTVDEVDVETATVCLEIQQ
Nature of the assay: Leishmania donovani Ubiquitin Activating Enzyme (LdE1). As to conditions: 30 µM. It is filed as functional.

The target of assay [3] is AMP-activated protein kinase, AMPK (Homo sapiens) (UniProt P54646+O43741+P54619+Q9UGJ0+Q9Y478+Q13131+Q9UGI9). The assay can be described thus: AMP-dependent Kinase enzyme assay. An in vitro enzyme assay that detects ADP turnover that is directly proportional to AMPK activity. This uses naive AMPK that is activated during the assay with MK-8722. The class given is functional. To be noted: 30 µM.

For assay [4], the target named is Sialic acid-binding Ig-like lectin 9 (Homo sapiens) (UniProt Q9Y336). The assay can be described thus: Hs-Siglec9 ALPHAscreen SOP 20170721. To be noted: 10 µM. (In general: Bead proximity is the source of the signal in Alpha formats.)
Chain of Sialic acid-binding Ig-like lectin 9 (Homo sapiens) (Q9Y336 whole entry): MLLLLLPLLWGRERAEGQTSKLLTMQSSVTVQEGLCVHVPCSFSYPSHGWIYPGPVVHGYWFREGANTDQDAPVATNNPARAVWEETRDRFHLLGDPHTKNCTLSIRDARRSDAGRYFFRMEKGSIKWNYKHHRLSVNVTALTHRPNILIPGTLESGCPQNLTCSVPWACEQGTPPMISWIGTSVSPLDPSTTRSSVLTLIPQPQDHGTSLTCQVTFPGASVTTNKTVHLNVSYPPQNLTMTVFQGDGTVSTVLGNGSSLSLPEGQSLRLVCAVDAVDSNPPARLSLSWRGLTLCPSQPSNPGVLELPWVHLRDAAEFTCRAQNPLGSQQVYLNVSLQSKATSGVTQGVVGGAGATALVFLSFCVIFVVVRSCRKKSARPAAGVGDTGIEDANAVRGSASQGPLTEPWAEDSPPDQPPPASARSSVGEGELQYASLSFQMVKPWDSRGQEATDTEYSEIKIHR
Another assay has as its system Trypanosoma cruzi. Nature of the assay: Trypanosoma cruzi phosphomannomutase and mannose-1-phosphate guanylyltransferase assay. To be noted: 10 µM. The class given is functional.
In assay [5] the target is T2, Arginase-2, mitochondrial (Homo sapiens) (UniProt P78540).
T2 sequence (whole entry): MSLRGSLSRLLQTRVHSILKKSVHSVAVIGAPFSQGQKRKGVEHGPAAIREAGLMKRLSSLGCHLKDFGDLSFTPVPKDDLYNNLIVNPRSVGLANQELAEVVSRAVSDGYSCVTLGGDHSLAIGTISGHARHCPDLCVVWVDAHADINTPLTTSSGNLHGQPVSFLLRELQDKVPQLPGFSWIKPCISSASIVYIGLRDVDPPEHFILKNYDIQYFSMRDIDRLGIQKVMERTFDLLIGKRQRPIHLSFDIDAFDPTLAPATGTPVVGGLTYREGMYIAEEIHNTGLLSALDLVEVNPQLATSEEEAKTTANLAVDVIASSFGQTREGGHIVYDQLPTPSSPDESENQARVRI
Nature of the assay: in vitro enzyme assay to detect the production of urea directly proportional to the activity of Arginase II. Also: in the data most compounds retested in dose-response had high values. It is filed as functional. As to conditions: 33.3 µM.

The target of assay [6] is T3, Proteasome subunit beta (Trypanosoma cruzi) (UniProt O96673).
T3 sequence (whole entry): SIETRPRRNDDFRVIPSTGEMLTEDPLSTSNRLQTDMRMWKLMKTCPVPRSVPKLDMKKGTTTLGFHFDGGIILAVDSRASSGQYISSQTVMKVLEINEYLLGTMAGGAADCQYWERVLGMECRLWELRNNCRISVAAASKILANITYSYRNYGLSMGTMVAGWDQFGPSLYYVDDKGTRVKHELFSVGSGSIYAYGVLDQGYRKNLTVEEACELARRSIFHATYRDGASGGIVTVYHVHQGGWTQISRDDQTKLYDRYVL
The assay can be described thus: Trypanosoma cruzi proteasome chymotrypsin-like activity (TcProtChymo) assay. Also: in the data most compounds retested in dose-response had high values. The class given is functional. To be noted: 9.37 µM.

The species named for another assay is Homo sapiens. Nature of the assay: To identify inhibition of the IFN signalling (Jak-Stat) pathway via expression of an eGFP reporter gene under the control of an IFN-stimulated response element (ISRE) containing MxA promoter. It is filed as functional. As to conditions: 30 µM. (In a reporter assay the amount or activity of a reporter protein is the signal.)

The target in assay [7] is T4, Tyrosyl-tRNA synthetase, putative (Trypanosoma cruzi (strain CL Brener)) (UniProt Q4DSP6).
T4 sequence (whole entry): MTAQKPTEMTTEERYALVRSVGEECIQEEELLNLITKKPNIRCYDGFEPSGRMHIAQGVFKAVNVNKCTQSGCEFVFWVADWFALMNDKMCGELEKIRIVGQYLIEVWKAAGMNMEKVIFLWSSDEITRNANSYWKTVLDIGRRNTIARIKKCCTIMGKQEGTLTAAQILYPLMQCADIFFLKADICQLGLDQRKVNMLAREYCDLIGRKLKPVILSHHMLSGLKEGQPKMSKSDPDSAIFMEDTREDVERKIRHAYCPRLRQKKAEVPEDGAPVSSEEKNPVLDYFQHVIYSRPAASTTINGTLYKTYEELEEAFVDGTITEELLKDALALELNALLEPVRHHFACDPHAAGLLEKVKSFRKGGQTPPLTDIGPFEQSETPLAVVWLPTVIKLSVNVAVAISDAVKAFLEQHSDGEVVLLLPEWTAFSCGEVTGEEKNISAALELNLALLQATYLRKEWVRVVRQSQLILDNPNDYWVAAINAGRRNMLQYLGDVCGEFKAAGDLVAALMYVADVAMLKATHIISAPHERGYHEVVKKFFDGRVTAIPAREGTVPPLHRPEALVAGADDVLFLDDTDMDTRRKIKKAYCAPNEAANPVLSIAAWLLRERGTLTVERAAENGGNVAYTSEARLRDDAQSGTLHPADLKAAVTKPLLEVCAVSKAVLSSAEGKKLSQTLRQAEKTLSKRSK
The assay can be described thus: Trypanosoma cruzi tyrosyl tRNA synthetase (TcYRS) _High Tyrosine SOP. Also: in the data most compounds retested in dose-response had high values. The class given is functional. As to conditions: 30 µM.

Assay [8] addresses T4, Tyrosyl-tRNA synthetase, putative (Trypanosoma cruzi (strain CL Brener)). Nature of the assay: Trypanosoma cruzi tyrosyl tRNA synthetase (TcYRS) SOP. It is filed as functional. To be noted: 30 µM.
Assay [9] has as its target Chromo domain-containing protein 1 (Saccharomyces cerevisiae (strain ATCC 204508 / S288c) (Baker's yeast)) (UniProt P32657). Nature of the assay: ScCHD-1 Enzyme Inhibition Assay. Also: in the data most compounds retested in dose-response had high values. As to conditions: 30 µM. It is filed as functional.

Chain of Chromo domain-containing protein 1 (Saccharomyces cerevisiae (strain ATCC 204508 / S288c) (Baker's yeast)) (P32657 whole entry, the tested form may be a part): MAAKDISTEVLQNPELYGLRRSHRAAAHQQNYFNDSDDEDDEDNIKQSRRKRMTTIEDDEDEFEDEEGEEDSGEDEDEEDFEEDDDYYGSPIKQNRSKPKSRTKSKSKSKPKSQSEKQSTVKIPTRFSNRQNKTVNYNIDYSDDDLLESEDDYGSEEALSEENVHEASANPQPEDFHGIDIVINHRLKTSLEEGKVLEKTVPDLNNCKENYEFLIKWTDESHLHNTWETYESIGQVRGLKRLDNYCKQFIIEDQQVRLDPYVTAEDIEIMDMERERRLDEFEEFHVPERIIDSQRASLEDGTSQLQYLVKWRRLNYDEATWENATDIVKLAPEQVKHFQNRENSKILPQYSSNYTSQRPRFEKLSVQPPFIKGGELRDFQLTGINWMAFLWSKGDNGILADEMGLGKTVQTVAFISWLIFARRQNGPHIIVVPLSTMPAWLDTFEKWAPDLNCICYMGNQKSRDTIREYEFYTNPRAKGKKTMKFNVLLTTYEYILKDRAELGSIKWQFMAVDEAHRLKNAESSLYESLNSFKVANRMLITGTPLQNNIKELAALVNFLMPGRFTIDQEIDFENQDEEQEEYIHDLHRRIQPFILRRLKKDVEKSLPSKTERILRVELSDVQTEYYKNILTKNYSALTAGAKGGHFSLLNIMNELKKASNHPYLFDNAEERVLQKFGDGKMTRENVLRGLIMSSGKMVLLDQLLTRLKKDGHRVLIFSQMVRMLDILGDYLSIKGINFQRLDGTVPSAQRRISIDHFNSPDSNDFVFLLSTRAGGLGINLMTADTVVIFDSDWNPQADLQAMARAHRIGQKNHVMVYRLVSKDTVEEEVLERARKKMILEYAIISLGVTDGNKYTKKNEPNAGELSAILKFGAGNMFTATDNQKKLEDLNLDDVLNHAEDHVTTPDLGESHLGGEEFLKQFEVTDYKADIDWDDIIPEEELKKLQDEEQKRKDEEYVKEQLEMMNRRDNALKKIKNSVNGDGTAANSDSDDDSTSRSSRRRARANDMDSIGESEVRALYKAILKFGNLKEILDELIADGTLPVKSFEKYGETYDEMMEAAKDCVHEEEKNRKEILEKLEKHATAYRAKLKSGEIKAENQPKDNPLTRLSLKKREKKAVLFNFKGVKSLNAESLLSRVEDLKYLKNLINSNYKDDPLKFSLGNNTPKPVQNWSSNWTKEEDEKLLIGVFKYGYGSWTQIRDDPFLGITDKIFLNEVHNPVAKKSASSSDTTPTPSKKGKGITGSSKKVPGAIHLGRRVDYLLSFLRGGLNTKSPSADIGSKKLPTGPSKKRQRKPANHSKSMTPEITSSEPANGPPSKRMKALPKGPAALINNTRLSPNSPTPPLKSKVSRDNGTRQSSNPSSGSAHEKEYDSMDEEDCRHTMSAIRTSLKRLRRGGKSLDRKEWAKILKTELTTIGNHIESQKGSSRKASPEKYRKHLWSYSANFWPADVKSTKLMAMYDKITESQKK
Chain of Protein translocase subunit SecA (Escherichia coli (strain K12)) (P10408 whole entry): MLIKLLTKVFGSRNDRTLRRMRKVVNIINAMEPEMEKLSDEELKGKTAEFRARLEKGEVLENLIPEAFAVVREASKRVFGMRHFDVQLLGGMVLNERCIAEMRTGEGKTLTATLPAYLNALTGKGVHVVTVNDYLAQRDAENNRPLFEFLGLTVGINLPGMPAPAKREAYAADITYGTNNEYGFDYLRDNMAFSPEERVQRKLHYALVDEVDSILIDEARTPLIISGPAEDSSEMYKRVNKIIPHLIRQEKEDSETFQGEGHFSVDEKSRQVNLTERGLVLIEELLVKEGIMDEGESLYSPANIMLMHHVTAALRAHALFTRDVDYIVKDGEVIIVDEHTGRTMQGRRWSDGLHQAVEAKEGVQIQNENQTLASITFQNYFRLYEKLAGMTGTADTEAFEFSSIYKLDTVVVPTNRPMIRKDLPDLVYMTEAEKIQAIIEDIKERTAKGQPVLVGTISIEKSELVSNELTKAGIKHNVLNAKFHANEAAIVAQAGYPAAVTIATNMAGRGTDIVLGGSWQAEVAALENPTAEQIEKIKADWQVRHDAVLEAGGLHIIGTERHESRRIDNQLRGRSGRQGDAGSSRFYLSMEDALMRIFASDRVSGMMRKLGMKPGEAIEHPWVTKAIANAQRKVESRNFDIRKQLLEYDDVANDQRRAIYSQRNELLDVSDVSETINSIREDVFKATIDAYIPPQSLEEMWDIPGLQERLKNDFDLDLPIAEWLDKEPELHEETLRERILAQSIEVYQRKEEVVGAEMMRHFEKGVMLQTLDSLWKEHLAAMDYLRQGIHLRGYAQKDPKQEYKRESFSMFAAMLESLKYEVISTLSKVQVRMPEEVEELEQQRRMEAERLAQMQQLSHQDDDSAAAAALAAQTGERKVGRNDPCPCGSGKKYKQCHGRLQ

As for `Cc1ccc(C(=O)NS(=O)(=O)c2ccccc2C)c(=O)[nH]1`, the Percent Effect in [1] is -3.76%; in assay [2], 8.11%; in assay [3], -4.75%; in [4], 9.94%; in the assay with Trypanosoma cruzi, -5.85%; in assay [5] it was -6.84%. Besides, the Percent Effect stood at 4.85% in assay [6]; 15.8% in the assay listed under Homo sapiens; 7.92% in assay [7]; 6.1% in assay [8]; 1.56% in assay [9].

`Cc1nc(CN2CCN(C(=O)c3sccc3C3CC3)CC2)cs1`: the Percent Effect was -2.84% in [1]; 0% in [2]; 8.03% in assay [3]; 9.39% in assay [4]; -0.49% with Trypanosoma cruzi; 3.16% in assay [5]. In addition, the Percent Effect in [6] was 3.48%; in the assay listed under Homo sapiens it was -10.3%; in assay [7] it was -2.86%; in [8], -2.35%; in [9] it was -13.7%.

`CCc1nc(CN2CCCN(c3nc4ccccc4o3)CC2)no1`: the Percent Effect in assay [1] is 7.05%; in assay [2], 13%; in assay [3], -1.96%; in [4], 2.65%; in the assay on Trypanosoma cruzi it was -9.14%; in [5], -13.8%. The Percent Effect in [6] is 12.2%; in the assay listed under Homo sapiens, 23.6%; in [7] it was 4.3%; in assay [8], 8.64%; in assay [9], -0.262%.

In the case of `COc1ccc(S(=O)(=O)NCc2cccnc2N(C)C)cc1F`, the Percent Effect in assay [1] was -1.87%; in assay [2], 20.2%; in [3] it was -8.9%; in assay [4] it was -2.51%; with Trypanosoma cruzi, 2.74%; in assay [5] it was 6.08%. Further, the Percent Effect was 4.18% in [6]; 21.9% in the assay listed under Homo sapiens; 8.37% in assay [7]; 24.1% in assay [8]; -5.49% in [9].

On to `CSCCC1c2nc[nH]c2CCN1Cc1ccnc2ccccc12` (stereo unspecified), for which the Percent Effect in assay [1] was -3.26%; in assay [2] it was 10.7%; in assay [3] it was -26.6%; in assay [4] it was 14.2%; in the assay with Trypanosoma cruzi it was 4.38%; in [5], 5.73%. For the same compound, the Percent Effect in assay [6] is 25.5%; in the assay filed under Homo sapiens, 10.9%; in assay [7] it was 9.29%; in assay [8] it was 6.17%; in [9] it was -4.91%.

`CN(C)C(=O)N1C[C@H](Oc2ccccn2)[C@H]2OCCC[C@H]21`: the Percent Effect was 0.276% in [1]; 0% in [2]; 4.78% in assay [3]; 2.55% in assay [4]; -2.27% in the assay on Trypanosoma cruzi; 0.645% in [5]. Also, the Percent Effect in [6] was 3.65%; in the assay listed under Homo sapiens it was -2.96%; in assay [7], 3.17%; in [8] it was 3.85%; in assay [9] it was -3.5%.

Turning to `O=S(=O)(Cc1ccccc1)N1CCCn2cnc(CN3CCCC3)c2C1`, the Percent Effect in assay [1] was -3.85%; in assay [2], 8%; in assay [3] it was 20.1%; in assay [4], -0.361%; with Trypanosoma cruzi, -4.44%; in assay [5], -57.5%. Also, the Percent Effect in assay [6] is 5.3%; in the assay filed under Homo sapiens it was -10%; in [7] it was 6.25%; in [8], -7.5%; in [9], -6.67%.

Regarding `CC(=O)N1CCCC1c1cccc(Cc2ccccc2F)n1` (stereo unspecified), the Percent Effect was -3.38% in assay [1]; -9.46% in assay [2]; 3.81% in [3]; -1.05% in assay [4]; -2.77% with Trypanosoma cruzi; -1.62% in assay [5]. Also, the Percent Effect in [6] was -1.25%; in the assay listed under Homo sapiens it was 26.6%; in [7] it was -4.3%; in assay [8], -9.09%; in assay [9], 3.67%.

With `Cc1cnn(C2CCCN(C(=O)c3cc(C)sc3C)C2)c1` (stereo unspecified), the Percent Effect in [1] was 2.61%; in assay [2] it was 7.89%; in assay [3], 4.46%; in assay [4], -9.37%; in the assay with Trypanosoma cruzi, -4.97%; in assay [5], 1.18%. The Percent Effect in assay [6] was 18.7%; in the assay filed under Homo sapiens it was -4.44%; in assay [7], 5.32%; in assay [8], 7.79%; in assay [9] it was -5.57%.

`Cc1noc(C2CCC3(CCN(C(=O)c4c(C)noc4C)CC3)O2)n1` (stereo unspecified): the Percent Effect was -6.54% in [1]; 2.7% in assay [2]; -4.63% in [3]; 17.5% in assay [4]; 7.53% in the assay with Trypanosoma cruzi; -6.2% in [5]. The Percent Effect is 0.0858% in [6]; 5.82% in the assay listed under Homo sapiens; -4.3% in assay [7]; 11.1% in [8]; -1.92% in assay [9].

Turning to `c1ccc(OCC2CC3(CCN(c4ncccn4)CC3)CO2)nc1` (stereo unspecified), the Percent Effect in assay [1] was -0.807%; in assay [2], 1.33%; in assay [3] it was 3.04%; in assay [4] it was -2.52%; with Trypanosoma cruzi it was -1.57%; in assay [5], -5.46%. In addition, the Percent Effect in assay [6] is 10.9%; in the assay filed under Homo sapiens, 14%; in assay [7] it was 0%; in [8] it was -2.56%; in [9], -5.94%.
